Among all 48,000 compounds or so, about 13,000 (27%) showed an effect of 50% or more. The list shows a part of the results.
Tested on: Wolbachia pipientis
Experiment: Anti-Wolbachia Cell-Based Screen
Assay type: functional
Set-up: scale not given: in the data most compounds retested in dose-response had high values
Details: 5 µM

Row | SMILES | Percent Effect [%]
1 | Cc1cc(N2CCN(Cc3nccn3C)CC2)cc(C)n1 | -5.748
2 | Cl.O=S(=O)(c1ccc(Cl)cc1)N1CCc2nc(C3CCNCC3)ncc2C1 | 112
3 | COc1ccncc1NCc1ccsc1 | 15.23
4 | CNC(=O)NC(=O)CCSc1ccccc1C | -14.48
5 | CCc1nsc(NC2CCCn3nc(CC)nc32)n1 (stereo not given) | 0.3299
6 | Cc1ccccc1CCNC(=O)C1CC(=O)N(CC(F)(F)F)C1 (stereo not given) | 1.737
7 | CC(C)N1C[C@@H](CO)[C@H](c2ccccc2)S1(=O)=O | 103.9
8 | CC(C)NC(=O)N1CCCC2(CCCCN2)C1 (stereo not given) | -45.21
9 | CC(=O)Nc1ccc(C(=O)Nc2cnc3n2CCCC3)cc1C | 7.352
10 | CSCCN1CCN(c2nc(N)ncc2C)CC1 | -15.55
11 | CC1=C(c2ccc(Cl)cc2)S(=O)(=O)N=C1N1CCc2ccccc21 | 182.9
12 | O=C(CN1C[C@H]2CC[C@@H]1CN(Cc1ccccn1)C2)NCc1cccs1 | 1.062
13 | Cl.O=C(NC[C@@]1(COc2cnccn2)C[C@@H](O)[C@@H](O)C1)C1CC1 | -0.6559
14 | Cn1ccc2c(C(=O)N3CCC(C(N)=O)CC3)cccc21 | 2.253
15 | CC(=O)C(Cc1ccccc1)NC(=O)CSc1nncn1C (stereo not given) | 8.647
16 | Cc1cn(Cc2ccccc2)nc1N | 112.8
17 | COCCCN(Cc1cnc(-c2cccs2)nc1)C1CCN(C)CC1 | 117
18 | CCOCC1COCCC12CCN(C(=O)CS(C)(=O)=O)CC2 (stereo not given) | -11.35
19 | CC(=O)N1CCC(Oc2cccc(C#N)c2)CC1 | -7.429
20 | CN(Cc1cccc2ncccc12)C(=O)CCn1ccc(=O)[nH]c1=O | 10.3
21 | CCc1nc(C2CCCN2Cc2nc(C3CC3)no2)no1 (stereo not given) | -2.971
22 | CCc1nccn1CCNC1CCN(c2nc3ccc(Cl)cc3s2)CC1 | -30.49

Row | SMILES | Percent Effect [%]
23 | Cc1ccc2c(c1)CCC21CCN(C(=O)CO)CC1 | -11.41
24 | Nc1nccc(-c2cccc3ccnn23)n1 | -5.19
25 | CCOC(=O)CNC(=O)c1cccnc1Sc1cc(OC)ccc1OC | 162.1
26 | Cc1nnc2n1CCN(c1nc3ccccc3o1)C2 | 7.974
27 | COc1ccc(C(=O)N2CC(=O)N(C3CCC3)CC(O)C2)c(OC)c1 (stereo not given) | 143.6
28 | CC(C)(C)n1ncc(C(=O)NCCCC(N)=O)c1C(F)(F)F | 6.459
29 | O=C(CS(=O)(=O)c1ccccc1Cl)NC1CCCCNC1=O (stereo not given) | 7.591
30 | CCNc1cc2c(nn1)CCN(C(=O)CCc1c(C)noc1C)C2 | 85.75
31 | CN(C)S(=O)(=O)N1CCN(Cc2ccnc(N3CCCC3)n2)CC1 | 116.4
32 | Cc1ccc([C@]2(O)CC[C@H]3CN(Cc4cccc(Cl)c4Cl)C[C@H]32)nc1.O=C(O)CC(O)(CC(=O)O)C(=O)O | -1.737
33 | COc1cccc(CN(C)Cc2[nH]c3ccccc3c2C)c1O | 10.98
34 | O=C1N(c2ccccc2)C[C@H]2CN(C3CCC3)CCN12 | -7.27
35 | O=C(Nc1ccc(-n2cccn2)cc1)N1C[C@H](O)[C@@H](N2CCOCC2)C1 | 1.189
36 | O=C(O)C(F)(F)F.c1csc(CN2CCC3(CCCN(c4nncs4)C3)C2)n1 (stereo not given) | -3.653
37 | O=C(c1ccnc(-n2ccnc2)c1)N1CCCC(n2cccn2)C1 (stereo not given) | 103.2
38 | COc1ccc(S(=O)(=O)NC(=O)c2c(C)noc2C(C)C)cc1C | -2.008
39 | O=c1[nH]cnc2c1CCN(S(=O)(=O)c1ccc(Cl)cc1)C2 | 81.06
40 | O=C([C@H]1C[C@H]2OCC[C@H]2N(C(=O)c2ccnnc2)C1)N1CCCCO1 | -6.312
41 | CN(C)c1cc(C(=O)Nc2ccccc2C(=O)NC(C)(C)C)ccn1 | 0.03536
42 | O=C(c1ccc(C2CCCN2)s1)N1CC=CC1 (stereo not given) | 0.32
43 | CC[C@@]1(O)CCN(C(=O)CCNC(=O)c2ccc(F)cc2)C[C@H]1O | -29.52
44 | O=C(O)C(F)(F)F.O=C(O)C(F)(F)F.c1cncc(CN2CCc3ncnc(C4CC4)c3CC2)c1 | 8.838

Row | SMILES | Percent Effect [%]
45 | O=C(CSc1nncs1)N1CCN(Cc2ccc(Cl)s2)CC1 | -21
46 | Cc1nc(NC(=O)CCOCC(F)(F)F)ccc1Br | 7.301
47 | CC(=O)NC1CCN(C(=O)Nc2cccc(SC(F)F)c2)CC1 | -5.711
48 | O=S1(=O)C[C@@H]2[C@H](C1)N(Cc1cc(F)cc(Cl)c1)CCN2CCO | 3.698
49 | O=C(CC1CC1)N1CCO[C@H]2[C@H](OCCCn3cccn3)CC[C@@H]21.O=C(O)C(F)(F)F | 104.8
50 | CN(C)C(=O)N1CCc2c(nnn2C)C1COCC1CC1 (stereo not given) | -5.702
51 | Cn1nccc1CCC(=O)N1CCCC(Cc2cccnc2)C1 (stereo not given) | 92.49
52 | CN(Cc1nccs1)c1nccc(N2CCN[C@H]3CS(=O)(=O)C[C@H]32)n1 | -5.478
53 | Cc1noc([C@]23COC[C@H]2CN(S(=O)(=O)C2CC2)C3)n1 | 7.077
54 | CCOc1cc(F)ccc1NC(=O)NCC(c1cnn(C)c1)N(C)C (stereo not given) | 4.743
55 | O=C1CC(Cc2ccc(NC(=O)c3cccc(F)c3)cc2)C(=O)N1 (stereo not given) | -11.36
56 | Cc1ccc(NC(=O)c2nc3c(s2)CCCN3C(=O)C2CC2)cn1.O=C(O)C(F)(F)F | 7.338
57 | Cc1noc(C)c1CN1CCc2ncc(CN3CCCC3)n2CC1.O=C(O)C(F)(F)F.O=C(O)C(F)(F)F | -7.49
58 | OC(CN(Cc1ccccc1)Cc1cscn1)c1ccco1 (stereo not given) | 18.92
59 | Cc1cccc(N2CC[C@@H]3CN(Cc4csc(C)n4)CCO[C@@H]3C2)n1.O=C(O)C(F)(F)F.O=C(O)C(F)(F)F | -4.327
60 | O=C1CO[C@H]2CN(S(=O)(=O)c3ccccc3)C[C@H]2N1Cc1ccccn1 | 1.166
61 | CN1C(=O)CC(C(=O)O)C12CCN(Cc1cc(F)ccc1Cl)CC2 (stereo not given) | -13.17
62 | Cc1ccc(CSCCn2nc3ccccn3c2=O)cc1 | -0.2652
63 | Cn1ccnc1-c1ccccc1C(=O)N1CCc2c(nc(N)[nH]c2=O)C1 | 1.911
64 | O=C(Nc1cnc2n1CCCC2)c1cccc(NC(=O)C2CCCC2)c1 | 10.86
65 | CS(=O)(=O)NC[C@H]1Cn2c(-c3ccc(F)cc3)cnc2CO1 | -20.98

Reference: ChEMBL document CHEMBL3988442, “University of Dundee, Small-Polar-MMV Screening Library” (2021)
